For six molecules, growth results are on record in PubChem BioAssay (NCI).

“And” between values parts separate entries of the source, which are not always exact repeats. Equal values may be shown once. This is part of a sample that, as a whole, favours compounds with a hit. Of some 83,000 tested, about 20% had one in any assay.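 Each cell line was grown in a 96-well plate and treated with one concentration of compound for 48 hours. Values below 10 were considered active.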 The source made the active and inactive calls.

What all share (assay): NCI-60 one-dose screen, 48 h (100 = growth as untreated, 0 = no growth, -100 = all killed)
What all share (conditions): 10 µM unless noted

Assay [1] concerns NCI-H23 lung.
Assay [2] relates to NCI-H226 lung.
In assay [3] the test system is NCI-H322M lung.
In assay [4] the test system is HOP-62 NSCLC.
Assay [5] concerns NCI-H460 lung.
Assay [6] has as its system NCI-H522 lung.
Assay [7] deals with A549/ATCC NSCLC.
Assay [8] deals with 786-0 renal.
The subject of assay [9] is COLO 205 colon.
Assay [10] has as its system DU-145 prostate.
The subject of assay [11] is K-562 leukemia.
For assay [12], the system named is MALME-3M melanoma.
Assay [13] concerns MDA-MB-231 breast.
Assay [14] concerns RXF 393 renal.
Assay [15] relates to SF-268 CNS.
In assay [16] the test system is SF-295 CNS.
For assay [17], the system named is SF-539 CNS.
Assay [18] concerns UACC-257 melanoma.
For assay [19], the system named is M14 melanoma.
Assay [20] has as its system HOP-92 NSCLC.

As to `N=C(N=C(N)N)N1CCOCC1`, the growth in assay [1] is 103% (inactive) and 90.8% (inactive); in assay [2], 99.3% (inactive) and 98.3% (inactive); in assay [3], 95.4% (inactive) and 112% (inactive); in assay [4], 94.7% (inactive) and 106% (inactive); in assay [5], 99.8% (inactive) and 102% (inactive); in assay [6] it was 94.7% (inactive) and 107% (inactive). The growth was 103% (inactive) and 94.2% (inactive) in [7]; 104% (inactive) and 95.6% (inactive) in [8]; 104% (inactive) and 107% (inactive) in assay [9]; 102% (inactive) and 106% (inactive) in assay [10]; 106% (inactive) and 112% (inactive) in assay [11]; 90.6% (inactive) and 108% (inactive) in [12]. In addition, the growth in assay [13] was 104% (inactive) and 99.2% (inactive); in assay [14] it was 111% (inactive); in assay [15] it was 104% (inactive) and 102% (inactive); in assay [16] it was 110% (inactive) and 96.9% (inactive); in assay [17], 105% (inactive) and 95.9% (inactive); in assay [18] it was 107% (inactive) and 104% (inactive). For the same molecule, the growth in assay [19] was 91.1% (inactive) and 97.2% (inactive).
For `Cc1ccc(N)cc1S(=O)(=O)O`, the growth in [1] was 109% (inactive) and 107% (inactive); in assay [2], 109% (inactive); in assay [3], 125% (inactive) and 113% (inactive); in assay [4], 104% (inactive) and 112% (inactive); in assay [5], 109% (inactive) and 107% (inactive); in [20] it was 93.1% (inactive). Also, the growth was 108% (inactive) and 102% (inactive) in [7]; 107% (inactive) and 98.5% (inactive) in assay [8]; 109% (inactive) and 111% (inactive) in assay [9]; 111% (inactive) and 119% (inactive) in assay [10]; 98.3% (inactive) and 85.5% (inactive) in [11]; 122% (inactive) and 113% (inactive) in assay [12]. The growth in [13] is 109% (inactive); in assay [14], 124% (inactive) and 108% (inactive); in [15] it was 101% (inactive) and 102% (inactive); in assay [16], 111% (inactive) and 112% (inactive); in assay [17], 104% (inactive) and 120% (inactive); in assay [18] it was 117% (inactive) and 92.7% (inactive). The growth in assay [19] was 105% (inactive) and 101% (inactive).
Take `Cc1nc2c(=O)[nH]c(=S)[nH]c2[nH]c1=O`: the growth in assay [1] was 108% (inactive) and 101% (inactive); in [2], 100% (inactive) and 104% (inactive); in [3], 98% (inactive) and 111% (inactive); in assay [4], 108% (inactive) and 99.1% (inactive); in [5] it was 106% (inactive) and 110% (inactive); in [20], 111% (inactive). The growth is 103% (inactive) and 105% (inactive) in assay [7]; 112% (inactive) and 107% (inactive) in assay [8]; 108% (inactive) and 115% (inactive) in [9]; 112% (inactive) and 119% (inactive) in assay [10]; 102% (inactive) in [11]; 108% (inactive) in assay [12]. Moreover, the growth is 112% (inactive) and 102% (inactive) in assay [13]; 111% (inactive) and 125% (inactive) in assay [14]; 109% (inactive) and 104% (inactive) in [15]; 111% (inactive) and 94.6% (inactive) in assay [16]; 104% (inactive) and 99.1% (inactive) in [17]; 110% (inactive) and 97.8% (inactive) in assay [18]. The growth in [19] was 113% (inactive) and 110% (inactive).
For the molecule `COC(=O)c1nc(=S)[nH]c(C(=O)OC)c1C(=O)c1ccccc1`, the growth in assay [1] is 101% (inactive); in [2] it was 90.2% (inactive); in assay [3], 106% (inactive); in assay [4], 113% (inactive); in assay [5], 114% (inactive); in assay [20] it was 92% (inactive). In addition, the growth in assay [7] was 112% (inactive); in [8], 120% (inactive); in [9], 119% (inactive); in [10] it was 116% (inactive); in assay [11] it was 111% (inactive); in assay [12] it was 97.1% (inactive). The growth was 93.5% (inactive) in assay [13]; 99.2% (inactive) in assay [14]; 108% (inactive) in assay [15]; 103% (inactive) in assay [16]; 87.8% (inactive) in assay [17]; 123% (inactive) in [18]. The growth in assay [19] was 113% (inactive).
`C(#CCN1CCOCC1)CCCN1CCOCC1`: the growth is 109% (inactive) and 105% (inactive) in [1]; 100% (inactive) and 115% (inactive) in assay [2]; 119% (inactive) and 99% (inactive) in assay [3]; 93.5% (inactive) and 99.9% (inactive) in assay [4]; 114% (inactive) and 111% (inactive) in assay [5]; 105% (inactive) and 95.4% (inactive) in assay [6]. In addition, the growth is 105% (inactive) and 100% (inactive) in assay [7]; 110% (inactive) and 100% (inactive) in assay [8]; 105% (inactive) and 104% (inactive) in [9]; 109% (inactive) and 117% (inactive) in assay [10]; 114% (inactive) and 113% (inactive) in [11]; 117% (inactive) and 88.9% (inactive) in assay [12]. Also, the growth in [13] is 96.7% (inactive) and 106% (inactive); in assay [14] it was 110% (inactive) and 119% (inactive); in assay [15] it was 105% (inactive) and 104% (inactive); in [16], 113% (inactive) and 106% (inactive); in [17], 104% (inactive) and 91.7% (inactive); in assay [18] it was 97.5% (inactive) and 101% (inactive). Further, the growth in [19] was 105% (inactive) and 98% (inactive).
As to `COc1cc([C@@H]2c3cc4c(cc3[C@H](O)[C@H]3COC(=O)[C@@H]23)OCO4)cc(OC)c1OC`, the growth in assay [1] was 12.2% (inactive) and 13.6% (inactive); in assay [2], 51.8% (inactive) and 45.6% (inactive); in [3] it was 38.9% (inactive) and 23.5% (inactive); in assay [4] it was 15.7% (inactive); in assay [5] it was 4.7% (active) and -1.68% (active); in [20], 37.5% (inactive) and -7.61% (active). Besides, the growth is 12.3% (inactive) and 21.2% (inactive) in assay [7]; 44.1% (inactive) and -74.9% (active) in assay [8]; -45.7% (active) and -74.4% (active) in assay [9]; 27.1% (inactive) and -27.4% (active) in assay [10]; 8.28% (active) and 25.4% (inactive) in assay [11]; 7.77% (active) and 69.7% (inactive) in assay [12]. The growth in assay [13] is 36.9% (inactive) and 17.5% (inactive); in assay [14], 39.6% (inactive) and 28.2% (inactive); in assay [15], 27.1% (inactive) and 24.4% (inactive); in assay [16], 34.1% (inactive) and -22.3% (active); in assay [17], -30.4% (active) and -4.79% (active); in assay [18] it was 18.6% (inactive) and 57.2% (inactive). The growth in [19] was 9.16% (active) and -73.8% (active).
